Laboratory results taken from PubChem BioAssay AID1159580 (chemical genetic matrix, 2015).
Where “and” joins values, the source holds several entries; their conditions need not be identical. Equal entries are not always repeated. Hit rate of the full screen: of about 5,500 compounds, about 2,000 (36%) were called active. Roughly 18% stayed inconclusive and do not appear here. Cut-off read from the data, not from the text of the source: active = normalized growth mostly below about 0.91 (no sharp cut-off); inconclusive = no clear call, values can overlap the other calls; inactive = mostly above about 0.92. The list shows a part of the results.

Assay: chemical genetic growth profiling, strain panel (AID 1159580);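 note: tested at 20 µM; growth read once vehicle control cultures reached saturation at 30 °C; 1 = growth at the plate median or of vehicle wells; lower values mean less growth of the strain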
Settings: S. cerevisiae deletion strains, growth OD

Measured: normalized growth

Nc1nc(N)c2nc(CNc3ccc(C(=O)NC(CCC(=O)O)C(=O)O)cc3)cnc2n1 (stereo not given)
active: locus YBR021W, strain FUR4, hits give low values 1.2 [resistant]
inactive: locus YAL013W, strain DEP1, hits give low values 1.03 | locus YAL021C, strain ccr4, hits give low values 0.925 | locus YAL026C, strain drs2, hits give low values 0.991 | locus YAL030W, strain snc1, hits give low values 0.989 | locus YAL040C, strain CLN3, hits give low values 0.994 | locus YBL061C, strain skt5, hits give low values 1 | locus YBR009C, strain hhf1, hits give low values 0.991 | locus YBR023C, strain chs3, hits give low values 0.995 | locus YBR171W, strain sec66, hits give low values 1.01 | locus YBR229C, strain ROT2, hits give low values 1 | locus YBR231C, strain swc5, hits give low values 1.01 | locus YBR279W, strain paf1, hits give low values 1 | locus YCL011C, strain gbp2, hits give low values 0.983 | locus YCL016C, strain dcc1, hits give low values 0.975 | locus YCL029C, strain bik1, hits give low values 0.977 | locus YCL069W, strain vba3, hits give low values 0.996 | locus YCR088W, strain abp1, hits give low values 0.996 | locus YDL005C, strain med2, hits give low values 0.996 | locus YDL035C, strain GPR1, hits give low values 1.03 | locus YDL040C, strain nat1, hits give low values 1 | locus YDL074C, strain BRE1, hits give low values 0.993 | locus YDL101C, strain DUN1, hits give low values 0.996 | locus YDL134C, strain PPH21, hits give low values 1.02 | locus YDL185W, strain tfp1, hits give low values 0.961 | locus YDL192W, strain arf1, hits give low values 1 | locus YDR001C, strain nth1, hits give low values 0.987 | locus YDR069C, strain doa4, hits give low values 0.985 | locus YDR101C, strain arx1, hits give low values 0.982 | locus YDR137W, strain rgp1, hits give low values 0.985 | locus YDR150W, strain NUM1, hits give low values 1 | locus YDR159W, strain sac3, hits give low values 1.05 | locus YDR162C, strain NBP2, hits give low values 0.993 | locus YDR195W, strain ref2 0.961 | locus YDR297W, strain sur2, hits give low values 1 | locus YDR318W, strain mcm21, hits give low values 1 | locus YDR334W, strain swr1, hits give low values 0.985 | locus YDR335W, strain msn5, hits give low values 0.977 | locus YDR363W, strain ESC2, hits give low values 1 | locus YDR388W, hits give low values 0.994 | locus YDR392W, strain spt3, hits give low values 0.94 | locus YDR502C, strain sam2, hits give low values 1 | locus YEL003W, strain gim4, hits give low values 1 | locus YEL037C, strain rad23, hits give low values 0.989 | locus YEL061C, strain CIN8 (second series), hits give low values 0.996 | locus YEL061C, strain CIN8, hits give low values 0.994 | locus YER002W, strain NOP16, hits give low values 0.993 | locus YER015W, strain faa2, hits give low values 0.994 | locus YER016W, strain bim1, hits give low values 0.998 | locus YER110C, hits give low values 0.981 | locus YER111C, strain swi4, hits give low values 0.995 | locus YER155C, strain BEM2 (second series), hits give low values 1.05 | locus YER155C, strain BEM2, hits give low values 0.987 | locus YER167W, strain BCK2, hits give low values 1 | locus YFR010W, strain ubp6, hits give low values 0.982 | locus YGL078C, strain dbp3, hits give low values 0.999 | locus YGL086W, strain mad1, hits give low values 0.994 | locus YGL167C, strain pmr1, hits give low values 0.974 | locus YGL173C, strain kem1, hits give low values 1.01 | locus YGL227W, strain vid30, hits give low values 1 | locus YGL240W, strain doc1, hits give low values 1.03 | locus YGL248W, strain PDE1, hits give low values 1 | locus YGL253W, strain hxk2, hits give low values 1.01 | locus YGR078C, strain PAC10, hits give low values 1.02 and 0.965 | locus YGR135W, strain pre9, hits give low values 0.998 | locus YGR252W, strain gcn5, hits give low values 1.14 | locus YHR013C, strain ard1, hits give low values 0.971 | locus YHR027C, strain rpn1, hits give low values 0.982 | locus YHR030C, strain SLT2, hits give low values 0.99 | locus YHR079C, strain IRE1 (second series), hits give low values 0.978 | locus YHR094C, strain hxt1, hits give low values 0.991 | locus YHR129C, strain ARP1, hits give low values 1 | locus YHR142W, strain chs7, hits give low values 0.965 | locus YHR200W, strain rpn10, hits give low values 0.992 | locus YIL066C, strain RNR3, hits give low values 1 | locus YIL073C, strain SPO22, hits give low values 0.946 | locus YIL125W, strain kgd1, hits give low values 0.993 | locus YIR030C, strain dcg1, hits give low values 0.988 | locus YJL092W, strain hpr5, hits give low values 0.983 | locus YJL095W, strain BCK1 (second series), hits give low values 0.985 | locus YJL095W, strain BCK1, hits give low values 0.984 | locus YJL115W, strain asf1, hits give low values 0.962 | locus YJL129C, strain trk1, hits give low values 0.998 | locus YJL134W, strain LCB3, hits give low values 0.988 | locus YJL154C, strain vps35, hits give low values 0.99 | locus YJL164C, strain tpk1, hits give low values 0.964 | locus YJL166W, strain qcr8, hits give low values 1.02 | locus YJL168C, strain set2, hits give low values 0.998 | locus YJL187C, strain SWE1 (second series), hits give low values 0.992 | locus YJR043C, strain POL32, hits give low values 1.04
